# Measurements published in PubChem BioAssay (NCI).
# Compounds without any hit were thinned out: in the full panel of roughly 79,000, 15% have a hit. A number with no mark means an inactive call. Activity calls are given as the source filed them. No stated cut-off is given here; in the data, active means growth inhibition above about 70%; inactive means the rest.
# Assays:
# [1] = NCI Yeast Anticancer Drug Screen. Data for the rad50 strain (AID 155);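 further: 0% = growth of vehicle-only cultures of the same strain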; details: S. cerevisiae rad50 strain growth inhibition, active compounds read high
# Summary of the method: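 DNA repair mutant yeast, compound exposure, growth read-out; inhibition is taken relative to vehicle.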
# [2] = NCI Yeast Anticancer Drug Screen. Data for the mec2-1 strain (AID 157); details: S. cerevisiae mec2-1 strain, active compounds read high
# Summary of the method: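 Each compound was tested on mec2-1 yeast, a strain altered in DNA damage repair or cell cycle control. Growth inhibition is reported relative to vehicle.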
# [3] = NCI Yeast Anticancer Drug Screen. Data for the sgs1 mgt1 strain (AID 161);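 further: 0% = growth of cultures given vehicle only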; details: S. cerevisiae sgs1 mgt1 strain, active compounds read high
# Summary of the method: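 Genetically altered yeast, compound exposure, growth inhibition relative to vehicle.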
# [4] = NCI Yeast Anticancer Drug Screen. Data for the cln2 rad14 strain (AID 165);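 further: 0% = growth equal to vehicle treated cultures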; details: S. cerevisiae cln2 rad14 strain, active compounds read high
# Summary of the method: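 Test compounds were added to cln2 rad14 yeast cultures; inhibition of growth was then determined by comparison with vehicle treatment.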
# [5] = NCI Yeast Anticancer Drug Screen. Data for the bub3 strain (AID 167); details: S. cerevisiae bub3 mutant strain, active compounds read high
# Summary of the method: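 In this screen, a yeast mutant lacking normal mitotic checkpoint function is challenged with compound. Relative growth versus vehicle gives the inhibition value.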
# [6] = NCI Yeast Anticancer Drug Screen. Data for the mlh1 rad18 strain (AID 175); details: S. cerevisiae mlh1 rad18 strain growth inhibition, active compounds read high
# Summary of the method: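 Inhibition values reflect reduced growth of mutant yeast versus vehicle-treated controls following compound exposure; the mutations affect DNA damage repair.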
# [7] = at 5.0 µM (retest, dose inferred, filed as 0.5)
# [8] = at 50.0 µM (retest, dose inferred, filed as 5.0)
Structure (SMILES),"growth inhibition [1, 7]","growth inhibition [1, 8]",growth inhibition ([1]; at 50.0 µM),"growth inhibition [2, 7]","growth inhibition [2, 8]",growth inhibition ([2]; at 50.0 µM),"growth inhibition [3, 7]","growth inhibition [3, 8]",growth inhibition ([3]; at 50.0 µM),"growth inhibition [4, 7]","growth inhibition [4, 8]",growth inhibition ([4]; at 50.0 µM),"growth inhibition [5, 7]","growth inhibition [5, 8]",growth inhibition ([5]; at 50.0 µM),"growth inhibition [6, 7]","growth inhibition [6, 8]",growth inhibition ([6]; at 50.0 µM)
Clc1ccccc1C#[C][Hg][C]#Cc1ccccc1Cl,3%,34%,0.25%,3%,94% (active),5.95%,4%,95% (active),19.9%,1%,29%,-4.95%,-3%,92% (active),-9.2%,5%,76% (active),19.4%
CC1CCCC[N-]1.CC1CCCC[N-]1.N#C[S-].N#C[S-].[Cd] (configuration not stated),20%,87% (active),93.2% (active),9%,52%,66.7%,12%,36%,70.7% (active),7%,69%,58%,10%,26%,67.7%,16%,39%,73% (active)
O=C(O)c1ccccc1.[Zn+2],1%,-5%,19.4%,3%,-10%,8.6%,4%,9%,15.5%,-3%,-21%,-74.6%,-8%,-1%,45.6%,6%,10%,1.9%
O=C(c1ccccc1)c1cc(CN(CCCl)CCCl)c(O)cc1O,0%,32%,54.3%,-17%,43%,17.9%,7%,75% (active),43%,-2%,-1%,13.2%,-6%,-4%,29.3%,11%,86% (active),80.3% (active)
COC12C(COC(N)=O)C3=C(C(=O)C(C)=C(N)C3=O)N1CC1C2N1C (configuration not stated),10%,74% (active),43.6%,16%,84% (active),44.6%,16%,77% (active),55.7%,1%,77% (active),38.4%,5%,55%,31%,34%,92% (active),75.8% (active)
CC(=O)[C-](I)C(C)=O.CC(=O)[C-](I)C(C)=O.CC(=O)[C-](I)C(C)=O.[Ru+3],-6%,90% (active),48.2%,14%,95% (active),90.5% (active),5%,89% (active),35.8%,26%,85% (active),7.45%,18%,90% (active),-1.95%,32%,96% (active),53.5%
CC(=O)CC(=O)Nc1c(C)[c]([Hg][O]C(C)=O)c(C)[c]([Hg][O]C(C)=O)[c]1[Hg][O]C(C)=O,60%,93% (active),90.8% (active),99% (active),94% (active),92.6% (active),57%,94% (active),92.8% (active),33%,93% (active),88% (active),99% (active),94% (active),92.2% (active),85% (active),93% (active),90% (active)
O=C(N/N=C/c1cc(Br)cc(Br)c1[O-])c1ccccc1O.O=C(N/N=C/c1cc(Br)cc(Br)c1[O-])c1ccccc1O.[Mn+2],96% (active),94% (active),97.6% (active),98% (active),96% (active),95.7% (active),98% (active),93% (active),93.2% (active),93% (active),90% (active),97.3% (active),96% (active),94% (active),96% (active),96% (active),94% (active),98% (active)
CC1=C(N2CC2)C(=O)c2nc3n(c2C1=O)CCC3OC(=O)CCl (configuration not stated),28%,61%,46.5%,6%,47%,57%,18%,60%,72.2% (active),5%,31%,57.9%,24%,19%,6%,23%,67%,66.1%
Sc1nc2ccccc2s1.Sc1nc2ccccc2s1.Sc1nc2ccccc2s1.Sc1nc2ccccc2s1.[Cl][Rh][Cl],20%,95% (active),95.7% (active),12%,96% (active),98.5% (active),38%,97% (active),93.3% (active),0%,94% (active),97.1% (active),31%,97% (active),96.8% (active),43%,96% (active),97.7% (active)
CCOC(=O)NP(=O)(NNc1ccccc1)NNc1ccccc1,79% (active),98% (active),100% (active),82% (active),96% (active),98.8% (active),92% (active),98% (active),98.8% (active),84% (active),99% (active),98.2% (active),93% (active),98% (active),98.8% (active),92% (active),98% (active),98.2% (active)
Cc1cc[n+](C2=C(Nc3c(C)cccc3C)C(=O)c3ccccc3C2=O)cc1,44%,88% (active),89.7% (active),5%,61%,73.2% (active),-6%,67%,68.1%,-7%,54%,15.2%,6%,66%,48.4%,-1%,51%,71.2% (active)
C#CC(O)(CC)CC,-4%,10%,69.1%,0%,-4%,13.4%,-3%,-2%,77.1% (active),-6%,-5%,3.5%,-1%,2%,38.8%,-1%,9%,73.5% (active)
C[CH2][Pb]([CH2]C)([CH2]C)[O]C(C)=O,33%,48%,84.8% (active),43%,40%,76% (active),11%,98% (active),86.8% (active),29%,96% (active),52.7%,26%,97% (active),82.4% (active),35%,59%,77.1% (active)
CCC(=O)C(CCN1CCC(N2C(=O)C(CCC#N)c3ccccc32)CC1)(c1ccccc1)c1ccccc1 (configuration not stated),-3%,-3%,-7.55%,-6%,-6%,-23.4%,8%,-3%,10.8%,-2%,14%,3.15%,-1%,-17%,10.2%,-23%,1%,32.2%
C[C@]12C/C(=C/O)C(=O)C(O)=C1CC[C@@H]1C2CC[C@@]2(C)C1CC[C@@H]2O (some centres not stated),6%,56%,78.9% (active),5%,33%,59.4%,4%,70% (active),52.2%,6%,52%,62.2%,-39%,81% (active),79.4% (active),8%,74% (active),89.2% (active)
CC(=O)[O][Sn]([c]1ccccc1)([c]1ccccc1)[c]1ccccc1,97% (active),99% (active),91.1% (active),99% (active),99% (active),93.4% (active),98% (active),98% (active),93.6% (active),90% (active),98% (active),92.8% (active),98% (active),96% (active),92.1% (active),100% (active),99% (active),91.4% (active)
O=C(O)C(F)(F)F.[Ag],99% (active),98% (active),98.1% (active),100% (active),99% (active),99.2% (active),99% (active),99% (active),99.1% (active),99% (active),99% (active),98.7% (active),99% (active),98% (active),98.5% (active),99% (active),99% (active),97.6% (active)
CC(=O)c1cc2c(cc1O)C(C)(C)CCC2(C)C,3%,3%,97.8% (active),1%,0%,98.7% (active),2%,1%,47.7%,0%,0%,95.6% (active),3%,7%,95% (active),-2%,-5%,98.8% (active)
